From PubChem BioAssay
Hits are enriched below; roughly 1.5% of the tested compounds scored in any of these assays.
MCL1-BIM inh: disrupts human MCL1 binding to BIM-BH3 peptide. inhibition, % at 10.9 µM. Q07820. 0.68% of 320,000 active. GST-MCL1 / FITC-Bim-BH3 fluorescence polarization. AID 2057;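 active = inhibition above the mean inhibition of all tested compounds plus 3 SD, set per campaign, cut at about 40% in these data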;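 note: 0% = DMSO wells and 100% = unlabeled Bim-BH3 peptide control; higher means more loss of mP so more displacement of Bim peptide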
GLD-1 RNA inh: GLD-1-TGE RNA interaction inhibition (C. elegans); purified GLD-1 + fluorescein TGE RNA, fluorescence polarization; AID 2280; 0.44% of 320,000 active; inhibition, % at 5.96 µM;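 active = percent inhibition above a per-plate cutoff, the plate mean of test compounds plus 3 SD, cut at about 30% in these data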;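 note: 0% = DMSO wells with GLD-1 and probe and 100% = wells lacking GLD-1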
Target sequence (Q17339 whole entry, looked up): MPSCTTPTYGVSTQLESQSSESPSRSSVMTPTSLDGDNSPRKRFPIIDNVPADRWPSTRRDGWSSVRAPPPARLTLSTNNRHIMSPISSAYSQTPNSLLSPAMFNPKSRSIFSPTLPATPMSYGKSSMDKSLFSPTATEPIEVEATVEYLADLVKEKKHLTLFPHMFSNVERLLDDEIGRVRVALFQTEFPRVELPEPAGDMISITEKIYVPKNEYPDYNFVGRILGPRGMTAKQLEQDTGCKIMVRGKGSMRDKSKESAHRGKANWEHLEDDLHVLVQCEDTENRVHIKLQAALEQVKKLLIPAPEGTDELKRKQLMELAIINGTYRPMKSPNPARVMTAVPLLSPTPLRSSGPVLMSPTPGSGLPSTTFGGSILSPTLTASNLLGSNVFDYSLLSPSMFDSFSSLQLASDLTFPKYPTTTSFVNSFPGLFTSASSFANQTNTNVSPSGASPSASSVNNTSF
EBV gp42 block: inhibitors of Epstein-Barr virus glycoprotein 42; Fluorescence polarization binding assay, mP read-out; inhibition, % (tested at 21.74 µM); 0.42% of 220,000 active; AID 1085; in the data active = inhibition above about 50%
Target sequence (Q1HVG2 whole entry, looked up): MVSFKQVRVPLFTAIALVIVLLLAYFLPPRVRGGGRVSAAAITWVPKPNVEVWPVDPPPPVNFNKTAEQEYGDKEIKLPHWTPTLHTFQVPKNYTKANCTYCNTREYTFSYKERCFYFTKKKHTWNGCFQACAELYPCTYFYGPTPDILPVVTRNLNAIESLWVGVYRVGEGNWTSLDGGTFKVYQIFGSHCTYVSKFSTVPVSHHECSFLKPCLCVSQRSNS
E coli Lon inh: inhibitors of E. coli Lon protease; P0A9M0; 0.42% of 360,000 active; inhibition, % at 7.94 µM; purified E. coli Lon protease, fluorescence polarization; in the data active = inhibition above about 13%, passing the limit was not always enough;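 note: 0% = enzyme with probe and DMSO and 100% = no enzyme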
MEX-5 binding: C. elegans MEX-5 TCR-2 RNA binding activity; Q9XUB2; MEX-5/FITC-TCR2 RNA binding, fluorescence polarization; stronger effect = lower value; activity score (negative = inhibition of binding), % at 10 µM; 0.38% of 300,000 active; AID 1832;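 active = inhibition past about -25% in most replicates, and total fluorescence under double the plate's negative control median, limit read from the data; inconclusive = replicates evenly split on the limit, or fluorescence at least double controls; inactive = too little inhibition in most replicates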;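 note: 0% = DMSO and -100% = 5 µM competing unlabeled TCR2 RNA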
BCLXL inh: Bcl-xL (human) inhibition. GST-Bcl-xL / FITC-Bim BH3 peptide fluorescence polarization. AID 2129. inhibition, % at 10.9 µM. 0.7% of 320,000 active. Q07817;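 active = inhibition above the mean of all tested compounds plus 3 SD, cutoff set per campaign, cut at about 30% in these data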;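 note: 0% = DMSO wells and 100% = unlabeled Bim-BH3 peptide competitor; inhibitors lower millipolarization by displacing the labeled peptide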
Bcl-xL conf: Bcl-xL (human) inhibition, MCL1 counter-screen confirmation; 54% of 1,700 active; inhibition, % at 10.9 µM; GST-Bcl-xL / FITC-Bim BH3 peptide FP binding; shares compounds with MCL1-BIM inh;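 active = inhibition above a cutoff equal to the mean inhibition of all tested compounds plus 3 SD, cut at about 30% in these data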;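 note: 0% = DMSO wells and 100% = unlabeled Bim BH3 control peptide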
MCL1 BIM confirm: MCL1-BIM-BH3 interaction inhibition, confirmation; 61% of 1,700 active; GST-MCL1 / FITC-Bim-BH3 fluorescence polarization; inhibition, % at 10.9 µM; shares compounds with MCL1-BIM inh; AID 2168;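 active = inhibition above the average of all tested compounds plus 3 SD, cut at about 40% in these data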;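 note: 0% = DMSO wells and 100% = unlabeled Bim-BH3 control peptide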
Active calls of the source: *; ? = inconclusive; . = no result given; + = active, no number.

SMILES	MCL1-BIM inh	GLD-1 RNA inh	EBV gp42 block	E coli Lon inh	MEX-5 binding	BCLXL inh	Bcl-xL conf	MCL1 BIM confirm
COCCCn1c(=NC(=O)c2ccccc2)c(C#N)cc2c(=O)n3cccc(C)c3nc21	+	127.5*	51.5*	84.3*	?	181.0*	76.2*	105.3*
COc1ccc2c(c1)c(CC(=O)OCC(=O)O)c(C)n2C(=O)c1ccc(Cl)cc1	82.3*	4.0	-2.2	0.0	4.4	11.7	4.5	8.2
CCOC(=O)C1CCN(C(=O)Nc2ccc3nc(-c4ccco4)c(-c4ccco4)nc3c2)CC1	142.8*	55.5*	50.0	13.1	-4.3	100.6*	68.2*	100.2*
CCC1(CC)NC(=O)N(CC(=O)OC(C)C(=O)Nc2ccc(S(N)(=O)=O)cc2)C1=O (stereo unspecified)	.	.	.	1.0	.	.	.	.
Cc1ccc(S(=O)(=O)c2nc(Cc3ccccc3)oc2N2CCOCC2)cc1	58.5*	3.0	.	-7.5	.	15.4	14.0	79.2*
CCCn1c(/C=C/c2cc[n+](C)cc2)nc2ccccc21	71.5*	30.4	.	7.9	0.6	67.1*	52.5*	56.1*
O=C1NCCN(C(=O)CCc2nnc(-c3ccsc3)o2)C1c1ccc(F)cc1 (stereo unspecified)	1.4	3.0	3.1	1.1	2.5	3.7	.	.
O=C(O)C(=O)/C(=C\c1ccc([N+](=O)[O-])cc1)c1ccc2ccccc2n1	-33.8	-13.3	-6.6	-46.9	-13.9	-26.0	.	.
COc1c(CC=C(C)C)cc(C2CC(=O)c3c(O)cc(O)cc3O2)c(CC=C(C)C)c1O (stereo unspecified)	2.5	8.0	.	.	-1.5	3.9	.	.
CCC(=O)Nc1sccc1C(=O)OC	3.3	4.3	-8.3	-3.0	-3.6	4.4	.	.
COc1ccc(/C=C2\SC(=O)NC2=S)cc1OC	122.1*	99.6*	15.0	23.7	-36.4*	101.9*	38.1*	36.0
CCN(C(=O)C(C)N1C(=O)/C(=C/c2ccco2)SC1=S)C1CCS(=O)(=O)C1 (stereo unspecified)	58.8*	11.6	.	2.3	-0.8	33.0*	24.8	56.5*
COc1ccc(C2=CC3=C(Br)C(=O)C(C)(OC(=O)c4cccs4)C(=O)C3=CO2)cc1 (stereo unspecified)	42.2*	12.9	.	-26.4	-33.6*	20.1	20.1	51.0*
Cc1ccc(S(=O)(=O)N2C(=O)CCC2C(=O)O/N=C(\N)c2cccc([N+](=O)[O-])c2)cc1 (stereo unspecified)	4.3	2.2	.	-3.7	0.5	6.2	.	.
O=C(O)C(Cc1ccccc1)N1C(=O)/C(=C/C=C/c2ccco2)SC1=S (stereo unspecified)	.	.	-9.1	-3.6	0.1	.	.	.
CC(=O)Nc1ccc(NC(=O)C(C)OC(=O)C2CCCC2)cc1 (stereo unspecified)	-10.6	-5.0	.	-1.2	-0.4	-18.8	.	.
C=C1CC[C@@]23CC[C@]4(C)[C@@](OC2=O)([C@@H]3C1)[C@H]1O[C@H]1C1[C@@]2(C)CC[C@H](O)C(C)(C)C2CC[C@]14C (stereo partly specified)	-0.2	-6.2	.	-8.8	.	-0.2	.	.
COC1=CC(=O)C(O)=C(CCCCCCC/C=C/CCCCCCCC2=C(O)C(=O)C=C(OC)C2=O)C1=O	106.9*	4.5	.	1.2	1.4	45.1*	32.2*	81.4*
COc1ccc(CNC(=O)/C=C/[C@H]2O[C@@H](n3cc(C)c(=O)[nH]c3=O)C[C@@H]2O)cc1	.	.	.	-5.0	.	.	.	.
CC(=O)Nc1cccc(-c2ccnc3c2CC(C(=O)NCc2ccc(F)c(F)c2)O3)c1 (stereo unspecified)	.	.	.	3.8	.	.	.	.
O=C(CNC(=O)c1ccccc1Br)N/N=C\c1cc([N+](=O)[O-])cc(Br)c1O	42.0*	-0.2	.	-3.5	-5.2	9.1	7.5	36.4
COc1ccc(OC)c(NCCN2C(=O)c3ccccc3C2=O)c1	.	.	.	-0.7	.	.	.	.
Nc1nnc(CC(=O)N/N=C/c2cccc([N+](=O)[O-])c2)s1	3.4	-0.1	-11.8	-0.4	1.6	7.6	.	.
CCCCCCCCCCCCCCCC(=O)OC(CC(=O)O)C[N+](C)(C)C (stereo unspecified)	84.6*	2.6	.	-0.7	.	12.4	9.0	8.4
COc1cc2c3nnc(-c4ccc(F)cc4)c-3cn(Cc3ccc(F)cc3)c2cc1OC	57.5*	-10.9	-92.3	-24.0	?	71.8*	84.2*	83.2*
SMILES	MCL1-BIM inh	GLD-1 RNA inh	EBV gp42 block	E coli Lon inh	MEX-5 binding	BCLXL inh	Bcl-xL conf	MCL1 BIM confirm
C/C(=C\c1ccccc1)C1Nc2cccc3cccc(c23)N1	40.6*	10.8	.	.	.	25.4	19.8	20.1
O=C(O)c1ccc(S(=O)(=O)Nc2ccc(O)c(Sc3nc4ccccc4s3)c2)cc1	42.5*	6.7	0.3	-4.2	-4.5	26.5	29.3	59.3*
CCC(=O)NC(c1ccc(OC)cc1)c1cc(Cl)c2cccnc2c1O (stereo unspecified)	18.1	0.7	-7.3	-4.1	-0.1	19.7	.	.
O=c1onc(-c2ccccc2)n1Cc1ccc([N+](=O)[O-])cc1	.	.	.	-3.7	.	.	.	.
CCOc1cc(S(=O)(=O)n2ccnc2)ccc1Cl	-1.9	-3.8	-7.0	5.0	2.2	2.2	.	.
COc1ccc(C(NC(=O)c2cccnc2)c2cc(Cl)c3cccnc3c2O)cc1OC (stereo unspecified)	21.6	-0.5	-4.4	35.0*	-0.9	18.3	.	.
Cc1ccc(-c2cc(C(=O)Nc3ccccn3)c3ccccc3n2)o1	47.0*	8.8	30.0	2.6	-0.9	29.4	32.1*	69.1*
O=C(O)c1ccc2c(c1)C1C=CCC1C(c1ccncc1)N2 (stereo unspecified)	18.9	9.2	-8.9	7.2	-23.9	18.0	.	.
COc1ccccc1C(=O)C1CCCN(C(=O)c2cccnc2SC)C1 (stereo unspecified)	-0.8	3.5	-11.9	-4.1	-40.6*	-1.2	.	.
CC1(C)CC(=O)C2=C(C1)OC(N)=C(C#N)C21CCN(Cc2ccccc2)CC1	72.8*	30.3	5.9	-3.2	-14.9	73.9*	63.1*	69.8*
Cc1cccc(/N=C/c2sc3ccccc3c2O)n1	-62.6	-61.0	-17.7	-45.5	-0.6	-46.2	.	.
CCC(C)(C)C1CCc2nc3ccccc3c(C(=O)OC(C)C(=O)Nc3c(C)n(C)n(-c4ccccc4)c3=O)c2C1 (stereo unspecified)	5.4	-0.6	4.8	3.8	-1.1	1.7	.	.
CSc1ccc(CN2CCC2(C)C(=O)NCc2ccc3c(c2)OCO3)cc1 (stereo unspecified)	.	.	.	-5.2	.	.	.	.
O=C(COc1ccccc1C(=O)N/N=C\c1ccc(O)c(O)c1)N/N=C/c1ccc(O)c(O)c1	56.3*	2.8	9.4	4.8	-2.2	16.3	44.2*	80.7*
Cc1cc(F)ccc1S(=O)(=O)N1CCC2(CC1)OCCN2S(=O)(=O)c1cccs1	-2.2	3.2	.	-5.0	1.3	0.4	.	.
C=CCN1C=CC(=O)CC1	131.3*	87.3*	-13.2	3.6	-0.5	164.1*	5.2	-2.2
O=C(Nc1ccccc1)c1ccc2nc(-c3ccco3)c(-c3ccco3)nc2c1	40.0*	12.4	-4.2	-10.8	-0.6	27.3	29.9	46.6*
